# Assay results reported in PubChem BioAssay (NCI).
# Compounds without any hit were thinned out: in the full panel of roughly 79,000, 15% have a hit. Unmarked numbers belong to inactive results. Active and inactive are the calls of the source. Cut-off read from the data, not from the text of the source: active = growth inhibition above about 70%; inactive = the rest.
# How the values were obtained:
# [1] = NCI Yeast Anticancer Drug Screen. Data for the rad50 strain (AID 155);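 note: 0% = growth of vehicle-only cultures of the same strain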; conditions: S. cerevisiae rad50 strain growth inhibition, stronger effect = higher value
# Method in brief: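 Relative growth inhibition (compound vs vehicle) was measured in yeast with a defined repair-gene alteration.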
# [2] = NCI Yeast Anticancer Drug Screen. Data for the mec2-1 strain (AID 157); conditions: S. cerevisiae mec2-1 strain, stronger effect = higher value
# Method in brief: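 Mutant yeast (mec2-1) grown with compound; growth inhibition relative to vehicle control reported.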
# [3] = NCI Yeast Anticancer Drug Screen. Data for the sgs1 mgt1 strain (AID 161);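 note: 0% = growth of cultures given vehicle only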; conditions: S. cerevisiae sgs1 mgt1 strain, stronger effect = higher value
# Method in brief: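 This yeast growth screen uses a strain with defined DNA-repair lesions; compound-treated growth is compared with vehicle-treated growth.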
# [4] = NCI Yeast Anticancer Drug Screen. Data for the cln2 rad14 strain (AID 165);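 note: 0% = growth equal to vehicle treated cultures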; conditions: S. cerevisiae cln2 rad14 strain, stronger effect = higher value
# Method in brief: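 Readout is yeast growth inhibition versus vehicle-treated controls, using a strain with cln2 and rad14 alterations exposed to compound.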
# [5] = NCI Yeast Anticancer Drug Screen. Data for the bub3 strain (AID 167); conditions: S. cerevisiae bub3 mutant strain, stronger effect = higher value
# Method in brief: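 Screening used yeast with an engineered genetic alteration affecting cell cycle control. Compound-exposed cultures were compared with vehicle cultures, and reduced growth was taken as inhibition.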
# [6] = NCI Yeast Anticancer Drug Screen. Data for the mlh1 rad18 strain (AID 175); conditions: S. cerevisiae mlh1 rad18 strain growth inhibition, stronger effect = higher value
# Method in brief: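 Genetically defined yeast (DNA repair-deficient) exposed to compounds; growth inhibition determined relative to vehicle.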
# [7] = at 5.0 µM (retest, dose inferred, filed as 0.5)
# [8] = at 50.0 µM (retest, dose inferred, filed as 5.0)
SMILES,"growth inhibition [1, 7]","growth inhibition [1, 8]",growth inhibition ([1]; at 50.0 µM),"growth inhibition [2, 7]","growth inhibition [2, 8]",growth inhibition ([2]; at 50.0 µM),"growth inhibition [3, 7]","growth inhibition [3, 8]",growth inhibition ([3]; at 50.0 µM),"growth inhibition [4, 7]","growth inhibition [4, 8]",growth inhibition ([4]; at 50.0 µM),"growth inhibition [5, 7]","growth inhibition [5, 8]",growth inhibition ([5]; at 50.0 µM),"growth inhibition [6, 7]","growth inhibition [6, 8]",growth inhibition ([6]; at 50.0 µM)
CCCCCCCCSCc1ccc(N)cc1,23%,97% (active),89.7% (active),12%,98% (active),91.4% (active),37%,98% (active),90.5% (active),39%,98% (active),89.5% (active),51%,98% (active),89% (active),20%,97% (active),89.6% (active)
CN(C)CCC(=O)/C=C/c1ccccc1,-2%,3%,53%,-1%,5%,38%,-3%,1%,75.9% (active),-2%,1%,38.1%,-3%,11%,61%,-3%,4%,63.1%
CC(C)OC(=O)c1cc([N+](=O)[O-])cc([N+](=O)[O-])c1Sc1ncnc2nc[nH]c12,49%,54%,14.2%,11%,49%,15.5%,44%,83% (active),20.9%,44%,57%,65.8%,45%,79% (active),24.7%,35%,42%,66.8%
Clc1ccc2nc3c(c(N4CCOCC4)c2c1)CCCC3,94% (active),97% (active),99% (active),92% (active),99% (active),99.3% (active),94% (active),98% (active),99.2% (active),80% (active),99% (active),98.9% (active),53%,98% (active),99.5% (active),96% (active),98% (active),99.2% (active)
C=C1C(=O)OC2CC1C(O)C/C(C)=C/CC/C(C)=C/C(O)CC2C (stereo not given),18%,70% (active),-4.95%,19%,84% (active),-20.6%,15%,54%,9.6%,11%,46%,-5%,26%,84% (active),-7.7%,48%,95% (active),83.5% (active)
CC(CO)[C@H]1OC(=O)C=C2[C@@]13O[C@@H]3[C@H]1OC(=O)[C@@]3(C)[C@H]4O[C@H]4C[C@@]2(C)[C@@H]13 (stereo not given in full),51%,98% (active),89.8% (active),47%,99% (active),91% (active),58%,97% (active),88.2% (active),59%,98% (active),89.5% (active),66%,98% (active),88.8% (active),61%,97% (active),89.8% (active)
CCOC(=O)c1cnc(SCc2ccc(Cl)cc2Cl)nc1Cl,1%,47%,38.4%,0%,73% (active),54.6%,16%,66%,58.5%,-3%,59%,71.8% (active),0%,54%,25.7%,0%,62%,65%
O=C1C(c2ccccc2)=[N+]([O-])c2ccccc21,2%,39%,87.4% (active),1%,98% (active),98% (active),-2%,92% (active),98.2% (active),0%,12%,73.5% (active),29%,80% (active),99.2% (active),4%,92% (active),76.3% (active)
CCN(CC)CCCC(Nc1c2ccc(Cl)cc2nc2ccc(OC)cc12)c1cccs1 (stereo not given),91% (active),74% (active),81.5% (active),91% (active),72% (active),35.2%,92% (active),75% (active),65.9%,87% (active),62%,74.8% (active),90% (active),68%,68.9%,91% (active),72% (active),62.5%
O=C1NC2(C=Cc3c(ccc4ccccc34)O2)Oc2ccccc21 (stereo not given),-12%,-8%,44.5%,-16%,-7%,10%,6%,11%,34%,31%,48%,24.4%,4%,-8%,7.65%,-3%,3%,62%
